Measured values from PubChem BioAssay AID1159580 (chemical genetic matrix, 2015).
“And” between values parts separate entries of the source, which are not always exact repeats. Equal values may be shown once. Out of some 5,500 compounds screened, about 2,000 (36%) were called active. Another 18% or so got no clear call; they are omitted. No stated cut-off is given here; in the data, active means normalized growth mostly below about 0.91 (no sharp cut-off); inconclusive means no clear call, values can overlap the other calls; inactive means mostly above about 0.92. This is one part of the list.

Experiment: chemical genetic growth profiling, strain panel (AID 1159580);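 further: tested at 20 µM; growth read once vehicle control cultures reached saturation at 30 °C; 1 = growth at the plate median or of vehicle wells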
Conditions: S. cerevisiae deletion strains, growth OD

Measured: normalized growth

COc1c(C)c2c(c(O)c1C/C=C(\C)CCC(=O)O)C(=O)OC2
inactive: locus YBR021W, strain FUR4, stronger effect = lower value 1.07 | locus YBR171W, strain sec66, stronger effect = lower value 0.945 | locus YBR229C, strain ROT2, stronger effect = lower value 0.973 | locus YDL005C, strain med2, stronger effect = lower value 0.915 | locus YDL101C, strain DUN1, stronger effect = lower value 0.95 | locus YDR150W, strain NUM1, stronger effect = lower value 0.997 | locus YDR195W, strain ref2 1.09 | locus YER110C, stronger effect = lower value 1.02 | locus YGL240W, strain doc1, stronger effect = lower value 0.95 | locus YGR252W, strain gcn5, stronger effect = lower value 1.01 | locus YIL073C, strain SPO22, stronger effect = lower value 0.794 | locus YJL134W, strain LCB3, stronger effect = lower value 0.976 | locus YJL168C, strain set2, stronger effect = lower value 0.979 | locus YJR043C, strain POL32, stronger effect = lower value 0.906
0.974 (inactive) and 0.154 (active): locus YHR030C, strain SLT2, stronger effect = lower value
active: locus YAL013W, strain DEP1, stronger effect = lower value 0.84 | locus YAL021C, strain ccr4, stronger effect = lower value 0.556 | locus YAL026C, strain drs2, stronger effect = lower value 0.323 | locus YAL030W, strain snc1, stronger effect = lower value 0.621 | locus YBL061C, strain skt5, stronger effect = lower value 0.712 | locus YBR009C, strain hhf1, stronger effect = lower value 0.417 | locus YBR023C, strain chs3, stronger effect = lower value 0.602 | locus YBR231C, strain swc5, stronger effect = lower value 0.386 | locus YBR279W, strain paf1, stronger effect = lower value 0.613 | locus YCL011C, strain gbp2, stronger effect = lower value 0.47 | locus YCL016C, strain dcc1, stronger effect = lower value 0.518 | locus YCL029C, strain bik1, stronger effect = lower value 0.723 | locus YCL069W, strain vba3, stronger effect = lower value 0.395 | locus YCR088W, strain abp1, stronger effect = lower value 0.508 | locus YDL035C, strain GPR1, stronger effect = lower value 0.789 | locus YDL040C, strain nat1, stronger effect = lower value 0.758 | locus YDL074C, strain BRE1, stronger effect = lower value 0.498 | locus YDL134C, strain PPH21, stronger effect = lower value 0.876 | locus YDL185W, strain tfp1, stronger effect = lower value 0.185 | locus YDL192W, strain arf1, stronger effect = lower value 0.737 | locus YDR001C, strain nth1, stronger effect = lower value 0.604 | locus YDR069C, strain doa4, stronger effect = lower value 0.713 | locus YDR101C, strain arx1, stronger effect = lower value 0.668 | locus YDR137W, strain rgp1, stronger effect = lower value 0.345 | locus YDR159W, strain sac3, stronger effect = lower value 0.401 | locus YDR162C, strain NBP2, stronger effect = lower value 0.77 | locus YDR297W, strain sur2, stronger effect = lower value 0.664 | locus YDR318W, strain mcm21, stronger effect = lower value 0.625 | locus YDR334W, strain swr1, stronger effect = lower value 0.341 | locus YDR335W, strain msn5, stronger effect = lower value 0.549 | locus YDR388W, stronger effect = lower value 0.75 | locus YDR392W, strain spt3, stronger effect = lower value 0.0934 | locus YDR502C, strain sam2, stronger effect = lower value 0.666 | locus YEL003W, strain gim4, stronger effect = lower value 0.539 | locus YEL037C, strain rad23, stronger effect = lower value 0.451 | locus YEL061C, strain CIN8 (second series), stronger effect = lower value 0.368 | locus YEL061C, strain CIN8, stronger effect = lower value 0.863 | locus YER015W, strain faa2, stronger effect = lower value 0.667 | locus YER016W, strain bim1, stronger effect = lower value 0.761 | locus YER111C, strain swi4, stronger effect = lower value 0.662 | locus YER155C, strain BEM2 (second series), stronger effect = lower value 0.363 | locus YER155C, strain BEM2, stronger effect = lower value 0.781 | locus YER167W, strain BCK2, stronger effect = lower value 0.582 | locus YFR010W, strain ubp6, stronger effect = lower value 0.384 | locus YGL078C, strain dbp3, stronger effect = lower value 0.349 | locus YGL086W, strain mad1, stronger effect = lower value 0.759 | locus YGL167C, strain pmr1, stronger effect = lower value 0.666 | locus YGL173C, strain kem1, stronger effect = lower value 0.82 | locus YGL227W, strain vid30, stronger effect = lower value 0.494 | locus YGL248W, strain PDE1, stronger effect = lower value 0.861 | locus YGL253W, strain hxk2, stronger effect = lower value 0.437 | locus YGR078C, strain PAC10, stronger effect = lower value 0.808 | locus YGR135W, strain pre9, stronger effect = lower value 0.874 | locus YGR229C, strain SMI1, stronger effect = lower value 0.608 | locus YHR013C, strain ard1, stronger effect = lower value 0.533 | locus YHR027C, strain rpn1, stronger effect = lower value 0.699 | locus YHR079C, strain IRE1 (second series), stronger effect = lower value 0.536 | locus YHR079C, strain IRE1, stronger effect = lower value 0.165 | locus YHR094C, strain hxt1, stronger effect = lower value 0.734 | locus YHR129C, strain ARP1, stronger effect = lower value 0.869 | locus YHR142W, strain chs7, stronger effect = lower value 0.33 | locus YHR200W, strain rpn10, stronger effect = lower value 0.889 | locus YIL066C, strain RNR3, stronger effect = lower value 0.835 | locus YIL125W, strain kgd1, stronger effect = lower value 0.238 | locus YIR030C, strain dcg1, stronger effect = lower value 0.745 | locus YJL092W, strain hpr5, stronger effect = lower value 0.505 | locus YJL095W, strain BCK1 (second series), stronger effect = lower value 0.714 | locus YJL095W, strain BCK1, stronger effect = lower value 0.755 and 0.169 | locus YJL115W, strain asf1, stronger effect = lower value 0.593 | locus YJL129C, strain trk1, stronger effect = lower value 0.686 | locus YJL154C, strain vps35, stronger effect = lower value 0.596 | locus YJL164C, strain tpk1, stronger effect = lower value 0.469 | locus YJL166W, strain qcr8, stronger effect = lower value 0.641 | locus YJL187C, strain SWE1 (second series), stronger effect = lower value 0.749 | locus YJR066W, strain TOR1, stronger effect = lower value 0.0708 | locus YJR075W, strain HOC1, stronger effect = lower value 0.772
